An excerpt weighted towards active compounds, which were near 3.8% of everything screened.
Jurkat NFkB inh: inhibitors of induced NF-kB luciferase reporter, primary screen, TCR NF-kB activation inhibitor project, cell-based, luminescence, uHTS. Jurkat, PMA/ionomycin-induced NF-kB luciferase reporter. inhibition, % at 4 µM. 330,000 tested, 0.53% active; in the data active = inhibition above about 50%
NTR1 ag: agonists of human NTR1, primary screen, imaging, U2OS cells, beta-arrestin-GFP, high content; activation, % at 20 µM; Neurotensin receptor type 1 (Homo sapiens), P30989; NTR1-U2OS beta-arrestin-GFP spot imaging, agonist mode; 330,000 tested, 0.17% active; AID 493036, 2011;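 active = activation at or above 40% of the spot to cytoplasm intensity ratio, with at least 20 cells analyzed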;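 also: 0% = DMSO without peptide and 100% = 100 nM NTR1 peptide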
Mdm2 MdmX PPI: inhibitors of human Mdm2-MdmX association, primary screen, cell-based, luminescence, split luciferase, SaOS-2, uHTS | SaOS-2 split-luciferase Mdm2/MdmX complementation | 330,000 tested, 3% active | AID 485346, 2010 | inhibition, % at 8 µM | Protein Mdm4 (Homo sapiens) + E3 ubiquitin-protein ligase Mdm2 (Homo sapiens), …;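 active = inhibition of at least 50% at 8 µM in the primary screen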
Beta apoptosis: inhibitors of cytokine-induced beta cell apoptosis, primary screen, luminescence | INS-1E cytokine-induced death, ATP luminescence, 48 h; percent of positive-control rescue, neutral wells zero | protection from apoptosis, % (concentration not given with the values) | 300,000 tested, 0.8% active;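 active = Every replicate reaches about 75%, or at least half do and their mean reaches it too, limit read from the data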;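 also: 0% = cytokine-treated negative control wells and 100% = positive control rescue; higher means more ATP so stronger rescue from cytokine killing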
697 NFkB inh: inhibitors of PMA/ionomycin-induced NF-kB reporter, 697 cells, primary screen, B-cell NF-kB inhibitor project, cell-based, luminescence, uHTS; 330,000 tested, 0.33% active; 697 B-cell NF-kB luciferase reporter, 16 h; inhibition, % at 4 µM; AID 435022, 2010; in the data active = inhibition above about 35%
A1 inh: caspase 3/7 activation in MEF A1-2A-BIM cells, primary screen, A1 inhibitor project, cell-based, luminescence, HTS; Caspase-Glo 3/7 luminescence, 3 h; percent of clofoctol response, vehicle zero; caspase activation, % (no concentration beside the values); 330,000 tested, 0.066% active; AID 2462, 2010;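 active = over half of replicate activation scores above 10%, or exactly half above 10 with the replicate mean above 10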
Mdm2 MdmX conf: Mdm2-MdmX complex disruptors, retested hits, confirmation, luminescence, single concentration | shares compounds with Mdm2 MdmX PPI | Mdm2-MdmX binding, luminescent assay | inhibition, % at 8 µM | 10,000 tested, 55% active; in the data active = inhibition above about 40%
Full FLuc ctr: full-length luciferase signal inhibition, confirmation, counter-screen for Mdm2/MdmX interaction inhibitor project, cell-based, single concentration, SaOS-2. 6,200 tested, 77% active. SaOS-2 full-length luciferase counterscreen, luminescence. shares compounds with Mdm2 MdmX PPI. inhibition, % at 8 µM. AID 504607, 2011;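 active = mean inhibition at 8 µM reaching about 37%, which flags the compound as non-specific, limit read from the data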;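 also: p53-null SaOS-2 cells with luciferase driven by a doxycycline-inducible promoter; compound on cells about two nights before reading with doxycycline added after day one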
The depositor's hits bear a star.

`CC(C)C[C@H](CO)N(Cc1ccccc1)S(=O)(=O)N(Cc1ccccc1)[C@@H](CO)CC(C)C` gave Jurkat NFkB inh 5, NTR1 ag 20, Mdm2 MdmX PPI 91*, Beta apoptosis -5, 697 NFkB inh -2, A1 inh 1 and Mdm2 MdmX conf 10.
`COc1ccc2nc(SCC(C)=O)c(C#N)cc2c1` gave Jurkat NFkB inh -113, NTR1 ag -3, Mdm2 MdmX PPI -185, Beta apoptosis 25, 697 NFkB inh -221 and A1 inh -5.
Screening Cc1ccc(Cl)cc1N1CCN(CC(=O)Nc2ccc(CN3CCCCC3)cc2)CC1 returned Jurkat NFkB inh -9, NTR1 ag 7, Mdm2 MdmX PPI 69*, Beta apoptosis 13, 697 NFkB inh -12, A1 inh 1, Mdm2 MdmX conf 43* and Full FLuc ctr 60*.
For Oc1cc(NCc2ccc(F)cc2)cc2cccnc12 the results were Jurkat NFkB inh 3, NTR1 ag 1, Mdm2 MdmX PPI 56*, Beta apoptosis 4, 697 NFkB inh 2, A1 inh 0 and Mdm2 MdmX conf 17.
`Cc1ccc(S(=O)(=O)c2ccc([N+](=O)[O-])cn2)cc1` gave Jurkat NFkB inh 39, NTR1 ag 14, Mdm2 MdmX PPI 96*, Beta apoptosis 105*, 697 NFkB inh -55, A1 inh -2, Mdm2 MdmX conf 88* and Full FLuc ctr 52*.
`O=[N+]([O-])c1cc(Oc2cccnc2)cc([N+](=O)[O-])c1` gave Jurkat NFkB inh 9, NTR1 ag 0, Mdm2 MdmX PPI -22, Beta apoptosis 24, 697 NFkB inh 5 and A1 inh 1.
`CCS(=O)(=O)c1ccc(N=Nc2ccc(O)c3ncccc23)c(OC)c1` gave Jurkat NFkB inh 16, NTR1 ag 2, Mdm2 MdmX PPI 75*, 697 NFkB inh -4, Mdm2 MdmX conf 69* and Full FLuc ctr 32.
CS(=O)(=O)c1ncc(Cl)c(C(=O)Nc2ccc(N3CCOCC3)cc2)n1 was read as Jurkat NFkB inh 9, NTR1 ag 0, Mdm2 MdmX PPI 88*, Beta apoptosis -6, 697 NFkB inh -17, A1 inh 3, Mdm2 MdmX conf 53* and Full FLuc ctr 41*.
For CCn1cc([N+](=O)[O-])c(C(=O)Nc2ccc(Cn3nc(C)cc3C)cc2)n1 the results were Jurkat NFkB inh -7, NTR1 ag 0, Mdm2 MdmX PPI 1, Beta apoptosis -3, 697 NFkB inh 17 and A1 inh 1.
For Cc1ccc(Cn2c(C(C)Nc3nc(-c4ccc(F)cc4)cs3)nc3cc(C(F)(F)F)ccc32)cc1 (centres undefined) the results were Jurkat NFkB inh 8, NTR1 ag 1, Mdm2 MdmX PPI 50*, Beta apoptosis -1, 697 NFkB inh 6, A1 inh 1 and Mdm2 MdmX conf -1.
Screening CN(C)CCNC(=O)/C(=C/c1ccc(-c2ccc(Cl)cc2)o1)NC(=O)c1ccccc1 returned Beta apoptosis 0 and A1 inh 0.
Screening COC(=O)[C@@]1(Cc2ccccc2)[C@H]2C(=O)N(Cc3ccccc3)C(=O)[C@H]2[C@H]2CN=C(SCc3ccc(Cl)cc3)N21 returned NTR1 ag 0, Mdm2 MdmX PPI 99*, 697 NFkB inh 7, Mdm2 MdmX conf 99* and Full FLuc ctr 53*.
`CN(C)CCNc1ccc(-c2nn(C)c(=O)c3ccccc23)cc1[N+](=O)[O-]` gave Jurkat NFkB inh 30, NTR1 ag 0, Mdm2 MdmX PPI 53*, Beta apoptosis -9, 697 NFkB inh 11, A1 inh 1, Mdm2 MdmX conf 37 and Full FLuc ctr 78*.
For Cc1cccc(NC(=O)CSc2nnc(-c3ccc(S(=O)(=O)N4CCCC4)cc3)o2)c1 the results were Jurkat NFkB inh -1, NTR1 ag 0, Mdm2 MdmX PPI 11, Beta apoptosis 2, 697 NFkB inh 8 and A1 inh 0.
For Cc1c(C)c2ccc(OCC(=O)Nc3ccccn3)cc2oc1=O the results were Jurkat NFkB inh -37, NTR1 ag 1, Mdm2 MdmX PPI -2, Beta apoptosis -8, 697 NFkB inh 0 and A1 inh -10.
CCn1nc(C)c(CN2CCC(C(=O)Nc3cccc(-c4cccc(Cl)c4)c3)CC2)c1C was read as Jurkat NFkB inh -2, NTR1 ag 5, Mdm2 MdmX PPI 80*, Beta apoptosis 5, 697 NFkB inh -13, A1 inh 0, Mdm2 MdmX conf 40* and Full FLuc ctr 62*.
`Nc1nc(-c2ccccn2)nc(N)c1Cc1ccccc1F` gave Jurkat NFkB inh -19, NTR1 ag 2, Mdm2 MdmX PPI 7, Beta apoptosis 20, 697 NFkB inh -8 and A1 inh 0.
O=C1C(Cl)=C(Nc2cccc(O)c2)C(=O)N1Cc1ccccc1 was read as Jurkat NFkB inh 14, NTR1 ag 4, Mdm2 MdmX PPI 52*, Beta apoptosis 1, 697 NFkB inh 17, A1 inh 0 and Mdm2 MdmX conf 21.
Cc1ccc(/C=C2/C(=N)N3N=C(CC(=O)N4CCCC4)SC3=NC2=O)cc1 was read as Beta apoptosis -1 and A1 inh 0.
Screening O=C(Nc1ccc(-c2csc(Nc3ccccc3)n2)cc1)c1cc([N+](=O)[O-])cc(C(F)(F)F)c1 returned Jurkat NFkB inh -2, NTR1 ag 11, Mdm2 MdmX PPI 41, Beta apoptosis 14, 697 NFkB inh -35 and A1 inh 1.

Source: PubChem
